NPC1 promoter act = activators of NPC1 promoter; Huh7 NPC1 promoter luciferase reporter, 24 h; Potency, µM (highest dose often 9.22 µM), without a hit: at the highest dose activation, hits mostly activators; hit rate 2.4% among 320,000; AID 485313; further: % of control where 0% means no effect; nearly all actives have a fitted effect of over 60% in size
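Readout is luciferase luminescence, reflecting NPC1 promoter activation in stably transfected Huh7 cells after 24 h compound exposure at 37 °C in reduced-serum medium with 10% FBS.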
SMN2 splice enh = SMN2 splice variant enhancement; HEK293 SMN2-luciferase splicing reporter, luminescence, 30-36 h; Potency, µM (top dose mostly 46.1 µM), inactives show at the highest dose activity change, positive = activation, most hits filed as activators; hit rate 2.8% among 210,000; further: % of control where 0% means no effect; nearly all actives have a fitted effect of over 55% in size
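HEK293 cells carry an SMN2 […]–luciferase reporter in which exon 7 inclusion puts luciferase in frame. Cells were plated 10-12 h before compound addition, then incubated 30-36 h at 37C. ONE-Glo luminescence was read; sodium butyrate at 4.5 mM final served as control.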
Rab9 prom act = activates the Rab9 promoter | AID 485297 | Potency, µM (series often up to 9.22 µM), inactives show top-dose activation, negative = inhibition, usual class: activators | Huh7 Rab9 promoter-luciferase reporter, luminescence, 24 h | hit rate 2.8% among 320,000; further: % of control where 0% means no effect; nearly all actives have a fitted effect of over 60% in size
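Steps: seed 1500 Huh7 Rab9-luc cells per well, rest 2 h at 37 °C; add compound in DMSO; incubate 24 h; add luciferase reagent, 10 min ambient; read luminescence.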
Luc counter = blocks Kinase-Glo luciferase, a counter-screen artifact; Kinase-Glo luciferase, ATP luminescence, 8 min; Potency, µM (titrated, usually from 38.3 µM), without a hit: top-dose activity change, negative = inhibition, actives largely listed as inhibitors; hit rate 0.28% among 200,000; further: on the % scale 0 is the no-effect control and ±100 the full control effect; nearly all actives have a fitted effect of over 60% in size
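Kinase-Glo luciferase light output from ATP and luciferin was measured with 10 uM ATP, within the enzyme's linear range. Buffer: 50 mM imidazole pH 7.2, 50 mM KCl, 7 mM MgCl2, 0.01% Tween 20, 0.05% BSA; luminescence read after 8 min at ambient temperature.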
FLuc counter = inhibits or activates purified firefly luciferase, miR-21 counter-screen; purified FLuc, Km substrates, luminescence inhibition; Potency, µM (series often up to 57.5 µM), for the others: at the highest dose activity change, negative = inhibition, hits mostly inhibitors; hit rate 6.9% among 360,000;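 further: plate controls were vehicle for no effect and reference inhibitor for full effect; nearly all actives have a fitted effect of over 55% in size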
Target sequence (P08659 whole entry, looked up): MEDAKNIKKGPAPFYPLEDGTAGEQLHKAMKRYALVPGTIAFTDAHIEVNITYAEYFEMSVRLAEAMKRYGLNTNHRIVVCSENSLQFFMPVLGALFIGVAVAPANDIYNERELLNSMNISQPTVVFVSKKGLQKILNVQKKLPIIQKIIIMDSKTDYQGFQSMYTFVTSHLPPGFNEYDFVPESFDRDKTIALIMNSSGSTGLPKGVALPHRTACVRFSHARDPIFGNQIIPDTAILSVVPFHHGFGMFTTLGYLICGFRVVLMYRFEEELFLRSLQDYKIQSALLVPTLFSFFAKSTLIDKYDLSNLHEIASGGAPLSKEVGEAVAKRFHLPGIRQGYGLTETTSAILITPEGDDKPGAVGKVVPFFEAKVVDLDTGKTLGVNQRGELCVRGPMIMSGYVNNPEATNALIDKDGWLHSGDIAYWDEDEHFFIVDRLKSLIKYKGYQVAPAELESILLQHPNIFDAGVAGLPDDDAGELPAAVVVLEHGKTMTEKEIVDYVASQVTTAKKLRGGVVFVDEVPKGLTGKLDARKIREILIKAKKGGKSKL
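Biochemical qHTS of compounds, final roughly 60 µM downward over six points, against 10 nM purified firefly luciferase using Km concentrations of substrates (10 uM D-luciferin, 10 uM ATP) in Tris acetate pH 7.5 buffer; luminescence output.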
ELG1 genotoxic = induces genotoxicity in HEK293T cells with luciferase-tagged ELG1; HEK293T ELG1-luciferase reporter, luminescence, 16 h; Potency, µM (series often up to 46 µM), without a hit: top-dose activity change, positive = activation, usual class: activators; hit rate 1.3% among 330,000; further: % of control where 0% means no effect; nearly all actives have a fitted effect of over 60% in size
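Screening used a luciferase reporter fused to human ELG1 in HEK293T cells. Luminescence was read on a CCD plate imager after 16 hr exposure and 30 min ONE-Glo incubation.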
* = called active by the depositor. In the library only some 7.5% were active in any assay of this set; here they are far more common. The call rests on the fitted dose curve; in most records, active means well fitted curve in the direction sought with a large enough effect; inconclusive means small, poorly fitted or top-dose-only effect, or another doubt; inactive means no such curve, though single readings can be large; an effect the other way counts as inactive or inconclusive. Potency means the concentration at half of the fitted maximal effect.

O=C(CCSc1ccccc1)NC1CCCC1 was read as NPC1 promoter act 3.5%, SMN2 splice enh 20.8%, Rab9 prom act 1.0%, Luc counter -2.9%, FLuc counter 15.1µM* and ELG1 genotoxic inconclusive.
For O=C(CNC(=O)c1ccccc1C(=O)O)c1ccccc1 the results were NPC1 promoter act 2.82µM*, SMN2 splice enh -7.7%, Rab9 prom act 3.55µM*, Luc counter 0.0%, FLuc counter 12µM* and ELG1 genotoxic inconclusive.
For O=C(N/N=C/c1cc2c(cc1[N+](=O)[O-])OCO2)c1ccc2c(c1)OCO2 the results were NPC1 promoter act 2.9%, Rab9 prom act 5.5%, FLuc counter inconclusive and ELG1 genotoxic -0.2%.
Screening N#CC1=C(N)Oc2cc(Nc3ccccc3)ccc2C1c1ccncc1 (stereo not drawn) returned NPC1 promoter act -4.1%, SMN2 splice enh -8.9%, Rab9 prom act -5.1%, Luc counter -0.6%, FLuc counter -19.5% and ELG1 genotoxic 0.1%.
For COc1cccc(Nc2ncc3nc(-c4cc(F)cc(F)c4)c(=O)n(C4CC4)c3n2)c1 the results were SMN2 splice enh -0.9% and Luc counter -5.0%.
Screening Brc1ccc2nc(-c3c[nH]c4ccccc34)cn2c1 returned NPC1 promoter act 2.24µM*, SMN2 splice enh 10µM*, Rab9 prom act 1µM*, Luc counter -6.9%, FLuc counter 1.51µM* and ELG1 genotoxic inconclusive.
For COc1ccc(NC(=O)c2csc(Cc3ccc(Cl)cc3)n2)cc1 the results were NPC1 promoter act 0.5%, SMN2 splice enh -22.9%, Rab9 prom act -12.5%, Luc counter 0.0%, FLuc counter 23.9µM* and ELG1 genotoxic -1.1%.
Screening Cc1cccc(C(=O)NCC(=O)OCc2cc(=O)n3nc(C4CCCCC4)sc3n2)c1 returned FLuc counter -10.5%.
COc1ccc(S(=O)(=O)n2ccnc2)cc1C(C)(C)C was read as SMN2 splice enh 9.8% and FLuc counter inconclusive.
For COc1ccc(C(=O)NCC(c2cccnc2)N2CCc3ccccc3C2)cc1OC (stereo not drawn) the results were FLuc counter 0.675µM*.
For COc1ccccc1CNc1ccc(-c2nc(C)no2)cc1[N+](=O)[O-] the results were FLuc counter 13.5µM*.
Cc1ccccc1OCc1ccc(-c2nc(C#N)c(N3CCN(c4cccc(Cl)c4)CC3)o2)o1 was read as FLuc counter -5.6%.
For COc1cccc(C(=O)n2c(SC)nc3cc4c(cc32)OCCO4)c1 the results were NPC1 promoter act 17.5%, SMN2 splice enh 12.4%, Rab9 prom act 21.4%, Luc counter 0.2%, FLuc counter 13.5µM* and ELG1 genotoxic 13.2%.
Screening COc1ccc(C(=O)c2cnc(/N=C/N(C)C)s2)cc1 returned NPC1 promoter act 13.4%, SMN2 splice enh inconclusive, Rab9 prom act 25.8%, Luc counter 3.6%, FLuc counter inconclusive and ELG1 genotoxic 11.3%.
Cc1ccc(CNS(=O)(=O)NCc2cccs2)cc1 was read as NPC1 promoter act -12.8%, SMN2 splice enh -2.4%, Rab9 prom act 5.7%, Luc counter 2.5%, FLuc counter -4.6% and ELG1 genotoxic -3.0%.
COc1ccc(NC(=O)C2CCCN(S(=O)(=O)c3ccc(Br)s3)C2)cc1 (stereo not drawn) was read as SMN2 splice enh 1.3% and FLuc counter -7.4%.
For COC(=O)c1cc(NC(=O)c2ccc(-c3ccccc3)cc2)ccc1Cl the results were NPC1 promoter act -1.0%, SMN2 splice enh -60.9%, Rab9 prom act -4.6%, Luc counter 1.6%, FLuc counter -1.5% and ELG1 genotoxic -0.7%.
For CCCCC(OC(=O)CN1C(=O)COc2ccccc21)C(=O)NC1CCCCC1 (stereo not drawn) the results were NPC1 promoter act -0.3%, Rab9 prom act 2.3%, FLuc counter -1.4% and ELG1 genotoxic -7.8%.
Screening COc1ccc2oc(=N)c(C(=O)Nc3ccc(C)cc3)cc2c1 returned NPC1 promoter act 23.4%, Rab9 prom act inconclusive, FLuc counter inconclusive and ELG1 genotoxic 11.3%.
Screening O=C(Nc1nccs1)C(Br)C(Br)c1ccccc1 (stereo not drawn) returned NPC1 promoter act 1.12µM*, Rab9 prom act 0.501µM*, FLuc counter 4.78µM* and ELG1 genotoxic inconclusive.
`Cc1ccc2nc(/C(C#N)=C/c3ccc(-c4cccc(Cl)c4)o3)[nH]c2c1` gave SMN2 splice enh -1.3% and FLuc counter -17.4%.
`CCn1nnc(NC(=O)c2cc3ccccc3o2)n1` gave NPC1 promoter act inconclusive, SMN2 splice enh 31.6µM*, Rab9 prom act inconclusive, Luc counter 1.0%, FLuc counter 15.1µM* and ELG1 genotoxic 14.6µM*.
For O=C(NC[C@H](O)c1ccccc1)c1ccccc1 the results were SMN2 splice enh 14.1µM* and Luc counter -12.4%.
`Cc1ccc(C(=O)NC(=S)Nc2cccc(-c3nc4ccccc4s3)c2)cc1` gave NPC1 promoter act 15.0%, SMN2 splice enh 6.4%, Rab9 prom act 8.9%, Luc counter -1.3%, FLuc counter 12µM* and ELG1 genotoxic inconclusive.
For Cc1ccc(NC(=O)c2onc(C)c2Cl)cc1 the results were NPC1 promoter act 14.7%, SMN2 splice enh 14.1µM*, Rab9 prom act inconclusive, Luc counter -4.9%, FLuc counter 13.5µM* and ELG1 genotoxic 16.4µM*.
Screening Cc1ccc(C)c(Nc2nc3c(S(=O)(=O)c4ccc(C(C)C)cc4)nnn3c3ccsc23)c1 returned FLuc counter -7.3%.
For COc1ccc(C(=O)Nc2ccc([N+](=O)[O-])cn2)c(OC)c1 the results were NPC1 promoter act 1.12µM*, Rab9 prom act 0.447µM*, FLuc counter 0.301µM* and ELG1 genotoxic 1.16µM*.
For Nc1ccc(-c2nc3ccc([N+](=O)[O-])cc3[nH]2)cc1 the results were NPC1 promoter act 2.24µM*, SMN2 splice enh 3.55µM*, Rab9 prom act 1.41µM*, Luc counter -5.9%, FLuc counter 3.38µM* and ELG1 genotoxic 3.66µM*.
`COc1c(O)ccc(/C=N/NC(=O)c2ccc3c(c2)OCCO3)c1[N+](=O)[O-]` gave NPC1 promoter act inconclusive, Rab9 prom act inconclusive, FLuc counter 2.69µM* and ELG1 genotoxic inconclusive.
CCOC(=O)c1ccc(NC(=O)/C=C/c2cccs2)cc1 was read as NPC1 promoter act inconclusive, SMN2 splice enh inconclusive, Rab9 prom act inconclusive, Luc counter -6.2%, FLuc counter 10.7µM* and ELG1 genotoxic -1.4%.

Screens as filed in PubChem.
